Screens as filed in PubChem.
KCNH2 3.1 block: qHTS for Inhibitors of KCHN2 3.1: Mutant qHTS; U2OS KCNH2 3.1, thallium flux FluxOr; active compounds read low; Potassium voltage-gated channel subfamily H member 2, brain isoform KCNH2 3.1 (human); activity change, % (tested at about 1.8 µM); AID 720553, 2013; actives 0.95% (n = 340,000);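 active means maximum activity change below -70%; inconclusive means maximum activity change from -70% to -50%; inactive means maximum activity change above -50%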;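 further: thallium influx rate constant from kinetic fluorescence after stimulation buffer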
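We transduce U2OS cells with the mutant 3.1 virus, culture them overnight, load FluxOr with Red40 quencher for 45 min, then add stimulation buffer and read kinetically for 2 min to derive a normalized rate constant.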
ALOX12 inh: Primary qHTS assay for inhibitors of human arachidonate 12S-lipoxygenase (ALOX12): Round 2; Potency, µM (top dose mostly 108 µM), hits mostly inhibitors; purified 12hLO, xylenol orange hydroperoxide absorbance; Polyunsaturated fatty acid lipoxygenase ALOX12 (Homo sapiens), P18054; actives 1.1% (n = 580,000); AID 1671190, 2021; active means well fitted inhibition curve with a large enough effect; inconclusive means small, poorly fitted or top-dose-only effect, or another doubt; inactive means no such curve, though single readings can be large or run the other way
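Purified human 12hLO (150 nM final) in 25 mM Hepes, 0.01% Triton X-100, pH 7.0 was preincubated 15 min at room temperature with compound. Then 40 uM arachidonic acid was added, 30 min. Hydroperoxide was read by Fe-XO absorbance ratio 573/405 nm.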
Chronic BCR inh: qHTS Assay to Find Inhibitors of Chronic Active B-Cell Receptor Signaling | actives 0.05% (n = 340,000) | ABC-DLBCL IkBa-CBG/CBR reporter, luminescence ratio, 4 h | AID 493014, 2011 | Potency, µM (highest dose often 46.1 µM), usual class: inhibitors; active means well fitted inhibition curve with a large enough effect in the signal ratio, with a control signal flat, not every such curve was filed as active; inconclusive means small, poorly fitted or top-dose-only effect, or effect the other way, or a change in a side signal; the % refers to the signal ratio
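Concentration-response series (up to 46 uM) were applied to TMD8 dual-reporter cells for 4 h at 37C with doxycycline. Green/red ratio, after filter-overlap correction, defined %Activity; red signal alone was normalised to basal cells and zero luminescence.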
ClpP mod: qHTS Assay for Activators of ClpP; ATP-dependent Clp protease proteolytic subunit (Bacillus subtilis (strain 168)), P80244; purified B. subtilis ClpP, FRET peptide cleavage, 20 min; Potency, µM (series often up to 57.5 µM); actives 1.9% (n = 340,000); active means well fitted falling curve with a large enough effect; inconclusive means small, poorly fitted or top-dose-only effect; inactive means no such curve, though single readings can be large or run the other way; further: the source files actives as falling curves though it sought activators and does not explain the sign; nearly all actives have a fitted effect of over 65% in size
Target sequence (P80244 whole entry, looked up): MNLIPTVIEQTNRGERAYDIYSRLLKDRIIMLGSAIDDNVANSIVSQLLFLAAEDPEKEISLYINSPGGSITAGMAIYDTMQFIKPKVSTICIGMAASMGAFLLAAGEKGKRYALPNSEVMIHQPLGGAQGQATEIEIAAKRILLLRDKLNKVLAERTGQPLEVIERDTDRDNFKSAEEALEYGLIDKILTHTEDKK
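Buffer: 100 mM Tris/HCl pH8, 100 mM KCl, 0.05% low protease BSA, 2.5% glycerol, 0.01% Tween-20. ClpP 10 microg/mL final; 20 min RT; delta FRET normalized to ADEP and DMSO controls.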
KCNH2 WT inh: qHTS for Inhibitors of KCHN2 3.1: Wildtype qHTS. actives 0.37% (n = 340,000). U2OS, BacMam KCNH2, thallium flux FluxOr; active compounds read low. Voltage-gated inwardly rectifying potassium channel KCNH2 (Homo sapiens), Q12809. activity change, % at 1.84 µM. AID 720551, 2013;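 active means maximum activity change below -70%; inconclusive means maximum activity change between -70% and -50%; inactive means maximum activity change above -50%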
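U2OS cells transduced with wild-type KCNH2 virus are loaded with FluxOr dye for 45 min, and thallium flux is measured in kinetic reads before and after stimulation buffer. Rate constants are normalized to DMSO controls.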
LDHA inh: qHTS assay for inhibitors of human lactate dehydrogenase; activity change, % (values are at about 110 or 230 µM); L-lactate dehydrogenase A chain (Homo sapiens), P00338; purified LDHA, NADH/diaphorase-resazurin fluorescence; active compounds read low; AID 1347041, 2019; actives 0.15% (n = 480,000); in the data active means activity change below about -30%; inconclusive means mostly about -25% to -30%
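Resorufin fluorescence (ex540/em590), read at 0 and 20 min after diaphorase/resazurin addition, reports the NADH left after a 5 min room-temperature reaction of 2 nM human LDH5 with 0.06 mM NADH and 0.2 mM pyruvate.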
Numbers stand for hits; . = inactive; ? = inconclusive; / = no result given. Only some compounds are listed: those with a hit (about 3% of all), similar ones and a draw of the others.

SMILES	KCNH2 3.1 block	ALOX12 inh	Chronic BCR inh	ClpP mod	KCNH2 WT inh	LDHA inh
Cc1csc(CCCCNC(=O)C2(c3ccc(Br)cc3)CC2)n1	/	.	/	/	/	.
Cc1cccc(CN2CCC(C(=O)Nc3cccc(-c4cccc(F)c4)c3)CC2)n1	-94	.	.	.	-74	.
Cc1ccc(Cl)cc1N1CCN(C(=S)NCCc2ccccc2)CC1	.	35µM	?	/	.	.
CCC1S/C(=N/N=C/c2ccco2)N(c2ccc(F)cc2)C1=O (centres undefined)	/	.	.	.	.	.
CC(=O)NC(c1ccc(C)cc1)c1cc([N+](=O)[O-])c2cccnc2c1O (centres undefined)	.	44.7µM	.	/	.	.
CCCNC(=O)C(=O)NCc1n[nH]c(=O)c2ccccc12	/	.	/	/	/	.
COc1cc(C(=O)Nc2ccc(N3CCCC3)nc2)cc2c1OCCO2	/	.	/	/	/	.
CC(=O)N(C)c1ccc(OCC(O)Cn2c3ccc(Cl)cc3c3cc(Cl)ccc32)cc1 (centres undefined)	.	/	.	.	-76	.
O=C(Nc1cccnc1)Nc1ccc(Cl)cc1Cl	.	25µM	?	.	/	.
Cc1cc2cc(CNC(=S)Nc3ccc(OC(F)(F)F)cc3)ccc2[nH]1	.	32µM	.	.	.	.
CS(=O)(=O)Oc1ccc2c(c1)O/C(=C/c1cccnc1)C2=O	/	?	/	/	/	.
Cc1ccc(C(=O)N/C(=C\c2ccc(F)cc2)C(=O)NCc2ccncc2)cc1	-89.6	/	.	.	.	.
O=C(CCN1C(=O)C2C3C=CC(C3)C2C1=O)N1CCN(c2cccc(Cl)c2)CC1 (centres undefined)	.	.	.	.	.	.
Clc1cc(Cl)c(N/N=C/C(Br)=C/c2ccccc2)c(Cl)c1	/	6.31µM	/	/	/	.
O=C(c1ccccc1-c1ncc(-c2ccc(F)cc2)o1)N1CCCC1	/	.	/	/	/	.
c1ccc(Cn2c(-c3ccccc3)nc3nc4ccccc4nc32)cc1	.	.	.	32µM	.	.
CCN(CC(=O)Nc1c(F)cccc1F)C(=O)/C=C/c1ccc2ccccc2n1	.	31.6µM	.	.	.	.
Cc1ccc(Nc2nc(Cl)nc(NC3CCCCC3)n2)cc1	-93	.	?	.	.	.
COC(=O)CCC(=O)Nc1sc(Cc2ccccc2)c(C)c1C(N)=O	/	20µM	.	/	.	.
CCc1ccc(OCC(O)Cn2cnc3c2c(=O)n(C)c(=O)n3C)cc1 (centres undefined)	/	.	/	/	/	.
CN1CCc2c(OCC(=O)N3N=C(c4cccs4)CC3c3ccc(F)cc3)cccc2C1=O (centres undefined)	.	.	?	?	.	.
N#Cc1nc(-c2ccc(S(=O)(=O)N3CCCC3)cc2)oc1NCCCN1CCOCC1	/	.	/	/	/	.
O=C(CC1SC(N2CCCC2)=NC1=O)Nc1ccc(C(=O)N2CCN(c3cccc(Cl)c3)CC2)cc1 (centres undefined)	.	.	.	31.6µM	.	.
Cc1cc(C)c(C#N)c(Sc2ccccc2N)n1	/	.	?	/	.	.
Cc1ccc(C(=O)NC(=S)c2c(C)cc3ccccn23)cc1	.	7.9µM	/	.	.	.
SMILES	KCNH2 3.1 block	ALOX12 inh	Chronic BCR inh	ClpP mod	KCNH2 WT inh	LDHA inh
CN(Cc1ccccc1F)C(C(=O)NC1CC1)c1ccccc1 (centres undefined)	/	.	/	/	/	.
O=C(CN1CCN(C/C=C/c2ccccc2)CC1)Nc1ccccc1C(=O)NC1CC1	-112	.	.	.	-91	.
O=C(Nc1cc([N+](=O)[O-])c2[nH]c(=O)c3ccccc3c2c1)C(F)(F)F	.	.	/	32µM	.	.
COc1ccc(C(=O)NC(=S)Nc2cccc(S(=O)(=O)N3CCOCC3)c2)cc1	.	28µM	.	.	.	.
CCCc1cc(C(N)=O)c(NC(=O)c2cc(C)on2)s1	.	?	.	.	.	.
S=C(NCCc1ccccc1)N1CCN(C23CC4CC(CC(C4)C2)C3)CC1	-88	.	.	.	.	.
O=C(Nc1ccccc1C(=O)NCc1ccco1)c1ccco1	.	.	.	.	.	.
CCOc1ccc(CN2CCN(Cc3ccc4c(c3)c3ccccc3n4CC)CC2)cc1	/	?	/	20µM	/	.
O=C(NCc1nnnn1-c1ccc(F)c(F)c1)c1ccc(S(=O)(=O)N2CCOCC2)cc1	.	.	?	35.5µM	.	.
COc1ccc(CNC(=O)c2cnc3sc4cc(OC)ccc4n3c2=O)cc1	/	.	/	.	/	.
Cc1ccccc1[C@H]1C[C@@H](O)[C@@H](O)[C@@H]1NC(=O)c1nc2ccccc2s1	/	44.7µM	/	/	/	/
O=C(O)C1=C(C2CCCCC2)C(=O)c2ccccc21	.	.	/	.	.	.
Cc1cc(CNC(=O)CCc2ncc(-c3ccccc3)o2)ccc1F	/	.	/	/	/	.
O=C1C2C3C=CC(C4CC34)C2C(=O)N1/N=C/c1ccc([N+](=O)[O-])s1 (centres undefined)	.	.	.	.	.	.
Clc1cccc(-c2nn3c(-c4cccc(Cl)c4)nnc3s2)c1	/	/	.	/	/	/
Fc1ccc(/C=C2\CCCC3=C2N=C2SC=C(c4ccc(F)cc4)N2C3c2ccc(F)cc2)cc1 (centres undefined)	/	?	/	/	/	.
CC1(C)C(=O)N(Cc2ccccc2)[C@H]2CN(CC3CCOCC3)C[C@@H]2[S+]1(=O)[O-]	/	.	/	/	/	/
COc1ccc(C2CC(c3cccs3)=NN2C(=O)CCC(=O)O)cc1 (centres undefined)	.	.	.	?	.	.
CCN(c1ccccc1)S(=O)(=O)c1ccc(OC)c(NC(=O)CN(C)C)c1	.	.	.	.	.	-32
O=C1NC(=O)c2cc(NC(=O)C3CCCO3)ccc21 (centres undefined)	.	?	?	28µM	.	.
CCSc1nc(N)c(C#N)c(-c2ccco2)c1C#N	.	.	.	?	.	.
Nc1nc2ccccc2cc1-c1cccs1	.	.	.	.	.	.
CC(C)CN(C(=O)CCC(=O)OCC(=O)N(C)c1ccccc1)c1c(N)n(CC(C)C)c(=O)[nH]c1=O	.	.	.	28µM	.	.
C=CC(=O)NCC1OCCc2ccccc21 (centres undefined)	.	?	.	/	.	.
Cc1ccc(OCC(=O)N/N=C/C=C/c2ccco2)c(Br)c1	.	40µM	?	.	.	.
